HT1080-NT tox = qHTS for induction of synthetic lethality in tumor cells producing 2HG: qHTS for the HT-1080-NT fibrosarcoma cell line; HT-1080-NT fibrosarcoma viability, CellTiter-Glo ATP luminescence, 48 h; Potency, µM (doses to about 46.1 µM), hits mostly cytotoxic; 360,000 tested, 1.6% active; AID 686970, 2013;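 further: NT is the 2HG producing partner of a matched IDH1 knockdown line; nearly all actives have a fitted effect of over 55% in size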
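Fibrosarcoma NT cells, 750 per well in 5% FBS RPMI, were exposed to compound for 48 hours. Viability: CellTiter-Glo luminescence.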
IL-1B inflam inh = qHTS for Inhibitors of Inflammasome Signaling: IL-1-beta AlphaLISA Primary Screen | THP-1 LPS/ATP IL-1B secretion, AlphaLISA, 16 h; stronger effect = lower value | activity change, % at 57.5 µM | 360,000 tested, 4.7% active | AID 743279, 2014; in the data active means activity change below about -50%; inconclusive means mostly about -30% to -49%
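THP-1 cells pretreated 1 hr with compounds (up to 57.5 uM final), then stimulated with LPS (250 ng/mL final) plus ATP (1.25 mM final); secreted IL-1B measured by AlphaLISA after 16 hr, decreased signal indicating inhibition.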
DT40 TDP1 no CPT = qHTS for Inhibitors of human tyrosyl-DNA phosphodiesterase 1 (TDP1): qHTS in cells in absence of CPT | DT40 Tdp1-/- hTDP1 cells, no CPT, ATP luminescence, 48 h | Potency, µM (series often up to 46.2 µM), actives largely listed as inhibitors | 420,000 tested, 15% active | AID 686978, 2013; further: nearly all actives have a fitted effect of over 55% in size
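A cellular qHTS used chicken DT40 cells lacking endogenous Tdp1 but carrying stably transfected human TDP1. Compounds were applied without camptothecin, and cell growth kinetics were judged by ATP-dependent luminescence after ≥48 hr.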
HT1080 IDH1KD tx = qHTS for induction of synthetic lethality in tumor cells producing 2HG: qHTS for the HT-1080-IDH1KD cell line; HT-1080 IDH1 knockdown viability, ATP luminescence, 48 h; 360,000 tested, 2% active; Potency, µM (series often up to 46.1 µM), usual class: cytotoxic; AID 686971, 2013
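% activity derives from luminescence (CellTiter-Glo), normalised to DMSO and no-cell wells. HT-1080-IDH1KD cells, 750/well, had 48 h compound exposure at 37 °C.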
DT40 TDP1 CPT = qHTS for Inhibitors of human tyrosyl-DNA phosphodiesterase 1 (TDP1): qHTS in cells in presence of CPT; Potency, µM (top dose mostly 46.2 µM), actives largely listed as inhibitors; 420,000 tested, 12% active; chicken DT40 Tdp1-/-;hTDP1 cells + 20 nM CPT, ATP luminescence, 48 h; AID 686979, 2013; further: nearly all actives have a fitted effect of over 55% in size
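Cell growth measured by CellTiter-Glo luminescence after a minimum 48 h, 37 C compound exposure with 20 nM CPT in Tdp1-knockout DT40 cells stably expressing hTDP1, seeded 400/well; qHTS titration format.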
Hits are given with their value; – = inactive; ? = inconclusive; · = no result shown; [ ] = remark or other dose. A selection: hits, their analogues and other compounds. The true share with any hit is near 19%. Unless noted, the call rests on the fitted dose curve; in most records, active means well fitted curve in the direction sought with a large enough effect; inconclusive means small, poorly fitted or top-dose-only effect, or another doubt; inactive means no such curve, though single readings can be large; an effect the other way counts as inactive or inconclusive.

SMILES	HT1080-NT tox	IL-1B inflam inh	DT40 TDP1 no CPT	HT1080 IDH1KD tx	DT40 TDP1 CPT
CCOc1ccccc1NC(=O)c1cnn2c(C(F)F)cc(-c3ccccc3)nc12	·	·	23µM	·	15µM
COc1ccc(O)c(CN2CCN(C/C=C/c3ccccc3)CC2)c1	–	–	–	?	–
COc1cc(NC(=O)CN2C(=O)CSc3ccc(S(=O)(=O)N4CCCC4)cc32)cc(OC)c1	–	–	?	–	?
N#Cc1c(Nc2ccccc2C(F)(F)F)s[nH]c1=O	–	·	21µM	?	21µM
COc1cccc(Nc2nc(-c3ccccc3)nc3ccccc23)c1	?	-73.0	?	?	23.1µM
COc1ccc(-n2cc(C(=O)c3cc4ccccc4oc3=O)c(C(C)=O)n2)cc1	–	?	?	–	23.1µM
CC(=O)Nc1ccc(S(=O)(=O)N2CCN(CC3CC4C=CC3C4)CC2)cc1 (stereo not given)	–	–	?	–	?
CO[C@H]1[C@H](NC(=O)c2ccco2)c2ccccc2C12CCN(Cc1cccn1-c1ccccn1)CC2	·	·	–	·	–[9.04 µM]
CC(=O)c1ccc(N2CCN(C(=S)Nc3ccc(Oc4ccccc4)cc3)CC2)cc1	–	-65.8	7.31µM	?	?
COc1ccc(OCc2ccc(-c3nc(C#N)c(N4CCN(C)CC4)o3)o2)cc1	·	·	15µM	·	?
Cc1noc(C)c1-c1ccc2ncnc(N(C)Cc3ccco3)c2c1	·	·	11.6µM	·	?
O=C(Nc1nc(-c2ccccc2)cs1)c1ccc2c(=O)n3c(nc2c1)CCCCC3	?	–	8.2µM	?	16µM
O=C(COC(=O)CCS(=O)(=O)c1ccc(F)cc1)NC1CCCCC1	–	–	–	–	–
CC12CC(NC(=O)N1Cc1ccccc1)c1ccccc1O2 (stereo not given)	–	–	–	–	?
CCN(Cc1ccccc1)S(=O)(=O)c1c(N)n(C)c(=O)n(C)c1=O	–	–	–	–	–
O=C(N/N=C/c1ccc2c(c1)OCO2)c1cc(-c2ccncc2)nc2ccccc12	?	–	4.1µM	2.6µM	3.7µM
CCCCOc1ccc2c(c1)C(=O)c1cc(O)ccc1-2	?	-101	?	?	–
Cc1ccc(N(CC(=O)Nc2cccc(Cl)c2C)S(C)(=O)=O)cc1	–	–	?	–	–
COc1ccc(-n2c(C)nc3cc(C(=O)NC4CCCC4)ccc32)cc1	·	·	–	·	–
CCOc1ccc(OCCSc2nc3ccccc3[nH]2)cc1	?	?	21µM	–	16µM
C=CCOc1ccc(C2OC34CCCCC3C(C#N)(C#N)C2(C#N)C(=N)O4)cc1 (stereo not given)	–	–	6.5µM	–	13µM
CC(C)(C)OC(=O)N1CCCC(C(=O)Nc2ccc(C(=O)NCc3ccccc3)cc2)C1 (stereo not given)	–	–	?	–	?
Clc1ccc(-c2nnc(SCc3ccon3)o2)c(Cl)c1	–	–	–	–	–
CCOC(=O)c1c(NC(=O)CSc2cn(CCNC(=O)c3ccc(OC)c(OC)c3)c3ccccc23)sc2c1CCCC2	·	·	2.9µM	·	7.3µM
COC(=O)C1CSC(C(=O)OC)N1C(=O)CN1CCN(c2ccccc2)CC1 (stereo not given)	–	–	–	–	–
SMILES	HT1080-NT tox	IL-1B inflam inh	DT40 TDP1 no CPT	HT1080 IDH1KD tx	DT40 TDP1 CPT
Cc1ccc(NC(=O)CN(C)S(=O)(=O)c2cccc3nsnc23)cc1C	–	–	–	–	–
NC(=O)CC(NC(=O)c1ccccc1)c1ccc(NC2CCCCCCC2)c([N+](=O)[O-])c1 (stereo not given)	?	–	23µM	–	23µM
COC(=O)c1cc(NC(=O)C(C)c2ccc(CC(C)C)cc2)ccc1O (stereo not given)	–	–	?	–	21µM
COC(=O)c1sccc1N(C)S(C)(=O)=O	–	–	–	–	–
COc1ccc(S(=O)(=O)NCCc2ccc(F)cc2)cc1	–	–	–	–	–
C=CC[C@]12C=C(OC)C(=O)C=C1O[C@@H](c1ccc3c(c1)OCO3)[C@H]2C	–	–	–	–	–
O=C(Cn1c(=O)n(-c2cccc(Cl)c2)c(=O)c2sc3ccccc3c21)NC1CCCCC1	·	·	?	·	23µM
CCN(CC(=O)Nc1ccccc1OC)CC(=O)Nc1c(Cl)ccc(C)c1Cl	–	–	15µM	–	?
COc1ccc(OC)c(S(=O)(=O)N2CCc3ccccc32)c1	–	–	–	–	–
CC1CCCN(S(=O)(=O)c2cc3c4c(c2)C(C)C(=O)N4CCC3)C1 (stereo not given)	–	–	–	–	–
Cc1ccc(NC(=O)c2cc(S(=O)(=O)N3CCC4(CC3)OCCO4)ccc2F)cc1Cl	·	·	14.6µM	·	8.2µM
CCOc1ccc(NC(=O)Cn2c(=O)n(Cc3ccccc3)c(=O)c3sc4ccccc4c32)cc1	·	·	9.2µM	·	6.5µM
CCCCCCCCCCCCCCCCCCCCCC(=O)Nc1ccn([C@@H]2O[C@H](CO)[C@@H](O)[C@@H]2O)c(=O)n1	·	·	3.35µM	·	2.66µM
COc1ccc(Oc2nc(-c3ccncc3)nc3ccccc23)cc1	?	–	?	–	–
COc1ccc(N(C(=O)c2ccco2)C(C(=O)NC2CCCC2)c2ccncc2)cc1 (stereo not given)	–	–	–	–	–
CN1CCN(C(=O)c2cnn(-c3ccc(F)cc3F)c2C2CCN(C(=O)OC(C)(C)C)CC2)CC1	·	·	–	·	–
CC(C)C(=O)Nc1nc2cc3c(cc2s1)OCCO3	–	–	14.6µM	–	20.6µM
C=CC1C(N2CCOCC2)C(C)(C)S1(=O)=O (stereo not given)	–	–	?	–	23µM
COc1cccc(N2CCN(C(=O)c3cnn(-c4ccc(C)cc4C)c3C3CCN(C(=O)OC(C)(C)C)CC3)CC2)c1	·	·	21µM	·	?
Cc1ccc(Oc2ccccc2/C=C/C(=O)O)cc1	–	–	–	–	–
COc1ccc(OCCCCn2c(-c3ccc(Cl)cc3)nc3ccccc3c2=O)cc1	·	·	?	·	–
CCN(CC(=O)Nc1c(F)cccc1F)C(=O)c1ccc(OCc2c(C)noc2C)cc1	–	–	–	–	–
CC(C)N1C(=O)S/C(=C/c2ccc(Sc3nc4ccccc4[nH]3)o2)C1=O	–	-79	10µM	?	15µM
Cc1cccc(C)c1NC(=O)C(c1ccc(C(F)(F)F)cc1)n1c(=O)c(-c2cc3ccccc3[nH]2)nc2ccccc21 (stereo not given)	?	–	?	20.6µM	?
Cc1nn(Cc2ccc(C(=O)N3c4ccc(F)cc4CCC3C)o2)c(C)c1Br (stereo not given)	–	–	16.4µM	–	20.6µM
